High-throughput results as filed in PubChem.
HT1080NT lethal: kills 2HG-producing HT-1080-NT fibrosarcoma cells; HT-1080-NT fibrosarcoma viability, CellTiter-Glo ATP luminescence, 48 h; Potency, µM (top dose mostly 46.1 µM), without a hit: at the highest dose activity, negative = less viability, actives largely listed as cytotoxic; actives 1.6% (n = 360,000); AID 686970;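 also: NT is the 2HG producing partner of a matched IDH1 knockdown line; potency is read from the fitted curve at half-maximal effect; 0% = DMSO-treated cells and -100% = media-only wells without cells; nearly all actives have a fitted effect of over 55% in size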
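Read-out is CellTiter-Glo luminescence after 10 minutes at room temperature, following 48 hours' compound treatment of HT-1080-NT cells (750 cells/well, RPMI, 5% FBS, 37 degrees C).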
HT1080 IDH1KD tx: HT-1080 IDH1 knockdown cell toxicity (counter line); HT-1080 IDH1 knockdown viability, ATP luminescence, 48 h; Potency, µM (series often up to 46.1 µM), for the others: at the top dose activity, negative = toxicity, most hits filed as cytotoxic; actives 2% (n = 360,000); AID 686971;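 also: potency is read from the fitted curve at half-maximal effect; 0% = DMSO wells and -100% = cell-free medium wells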
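Using the IDH1-knockdown HT-1080 line run in the same batch and compound series as the NT line, viability after 48 h at 37 °C was determined by CellTiter-Glo luminescence and expressed as % activity.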
IL1B secr inh: inhibitors of inflammasome signaling (IL-1 beta secretion). THP-1 LPS/ATP IL-1B secretion, AlphaLISA, 16 h; hits give low values. activity change, % at 57.5 µM. actives 4.7% (n = 360,000); in the data active = activity change below about -50%; inconclusive = mostly about -30% to -49%
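Secreted IL-1B measured by AlphaLISA bead assay after 16 h compound exposure of THP-1 cells; compounds (final up to 57.5 uM) added 1 h before LPS (250 ng/mL) and ATP (1.25 mM) stimulation; lower signal means less secretion.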
DT40 TDP1 no CPT: qHTS for Inhibitors of human tyrosyl-DNA phosphodiesterase 1 (TDP1): qHTS in cells in absence of CPT | DT40 Tdp1-/- hTDP1 cells, no CPT, ATP luminescence, 48 h | Potency, µM (doses to about 46.2 µM), without a hit: top-dose activity change, negative = growth inhibition, hits mostly inhibitors | actives 15% (n = 420,000) | AID 686978, 2013; also: potency is read from the fitted curve at half-maximal effect; nearly all actives have a fitted effect of over 55% in size
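Readout: luminescence from CellTiter-Glo after 30 min in the dark at RT. Cells: DT40 Tdp1-/- with stable hTDP1, 400/well. Exposure: compounds alone, ≥48 hr, 37 °C.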
DT40 TDP1 CPT: DT40-hTDP1 cell growth loss with CPT. chicken DT40 Tdp1-/-;hTDP1 cells + 20 nM CPT, ATP luminescence, 48 h. Potency, µM (titrated, usually from 46.2 µM), for inactives: at the highest dose activity change, negative = growth inhibition, usual class: inhibitors. actives 12% (n = 420,000); also: potency is read from the fitted curve at half-maximal effect; nearly all actives have a fitted effect of over 55% in size
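Chicken DT40 Tdp1-/- cells complemented with human TDP1, 400 cells/well, exposed to compounds plus 20 nM camptothecin for at least 48 h at 37 C; viability read as ATP content by CellTiter-Glo luminescence.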
Starred values were filed as active, the others as inactive; ? = inconclusive; · = not tested or not shown. Sampled rows, rich in hits. Any-hit rate of the full collection: about 19%. Unless noted, calls follow the shape of the dose curve; as a rule, active = well fitted curve in the direction sought with a large enough effect; inconclusive = small, poorly fitted or top-dose-only effect, or another doubt; inactive = no such curve, though single readings can be large; an effect the other way counts as inactive or inconclusive. Unless noted, % is scaled to controls: 0 for no effect and ±100 for the full control effect.

SMILES	HT1080NT lethal	HT1080 IDH1KD tx	IL1B secr inh	DT40 TDP1 no CPT	DT40 TDP1 CPT
Cc1ccc(C)c(N2CCN(c3c(CN4CCCC4)c(=O)oc4ccccc34)CC2)c1	·	·	·	26µM*	21µM*
COc1ccc(Br)cc1/C=N/NC(=O)C[n+]1ccccc1	0%	1%	28	13µM*	18µM*
CCOC(=O)c1ccc(N2C(=O)c3n[nH]c(-c4ccco4)c3C2c2ccc(C)cc2)cc1 (stereo unspecified)	·	·	·	10µM*	26µM*
COc1cccc(CC2(CO)CCCN(Cc3cc4ccccc4[nH]3)C2)c1 (stereo unspecified)	?	23µM*	-54*	?	?
CCCN1C(=O)c2[nH]nc(-c3ccc(OC)cc3)c2C1c1ccccn1 (stereo unspecified)	·	·	·	26µM*	?
Cc1ccc(S(=O)(=O)N2C[C@H]3[C@H]4C(=O)N(c5ccccc5)C(=O)[C@H]4C[C@H](OC(=O)NCc4ccccc4)[C@@]3(O)C2)cc1	5%	14%	17	-17%	-16%
O=C(O)CCN1C(=O)/C(=C/c2cn(-c3ccccc3)nc2-c2cccs2)SC1=S	-7%	-16%	16	?	4.6µM*
C=CCOc1cccc(C2/C(=C(\O)c3ccc4c(c3)OCCO4)C(=O)C(=O)N2CCN2CCOCC2)c1 (stereo unspecified)	2%	2%	0	27%	0%
COc1cccc(CNC(=O)CCc2nnc3n(CC(C)C)c(=O)c4ccccc4n23)c1	·	·	·	-10%	19%
O=C(NCCN1CCOCC1)c1ccc2c(c1)N(Cc1ccc(F)cc1)C(=O)c1ccccc1S2(=O)=O	-14%	0%	-18	-19%	-10%
Clc1cccc2sc(-c3nnc(-c4ccccc4)o3)c(Cl)c12	5%	10%	41	?	-7%
CCOc1nc2ccccc2cc1C=O	-15%	-29%	55	2.6µM*	2.3µM*
CCCSc1nnc(-c2cnn(-c3ccccc3)c2-n2cccc2)n1C	-3%	0%	-8	15µM*	18µM*
Cc1ccc(C)c(Nc2nnc(-c3ccc(C)c(S(=O)(=O)NCC4CCCO4)c3)c3ccccc23)c1 (stereo unspecified)	·	·	·	5.2µM*	18µM*
COc1ccc(OCCCC(=O)Nc2cccnc2)cc1	7%	5%	6	-27%	-9%
Cc1cc(C)nc(SC(C(=O)O)c2ccccc2)n1 (stereo unspecified)	17%	3%	12	-7%	2%
CN1/C(=C\C(=O)CSc2nncn2C)C(C)(C)c2ccccc21	12%	8%	10	-5%	17%
CN(Cc1cn[nH]c1-c1ccc(-c2ccccc2)cc1)CC1CCOCC1	-3%	-8%	-11	?	?
CCc1nc(CN2CCCC(C(=O)c3ccc4c5c(cccc35)CC4)C2)c(C)[nH]1 (stereo unspecified)	15µM*	16µM*	-100*	16µM*	?
O=C(CSc1nnc(-c2cccs2)n1CC1CCCO1)N1CCCC1 (stereo unspecified)	22%	11%	7	-14%	28%
Cc1ccccc1Oc1ccc2c(c1)[C@@H]1C[C@H]3[C@@H](C(=O)N1CC2)[C@H](C)ON3C	2%	-4%	57	23µM*	16µM*
O=C(c1cc(C2CC2)nn1-c1ccccc1)N1CCN(Cc2ccc(Cl)cc2)CC1	-28%	-6%	-17	12µM*	18µM*
Cc1ccc(Cn2c(C3CCCN3c3nc(-c4ccc(F)cc4)cs3)nc3cc(Cl)c(Cl)cc32)cc1 (stereo unspecified)	-2%	1%	-7	-25%	3%
Cc1ccc(-c2nc3ccccc3[nH]2)cc1NC(=O)/C=C/c1ccco1	?	?	?	16µM*	?
CCC1CCc2sc(C(=O)NC3CCN(Cc4ccccc4)CC3)cc2C1 (stereo unspecified)	-10%	-28%	-74*	13µM*	21µM*
